Sampled rows, rich in hits. Any-hit rate of the full collection: about 0.9%.
HIV TAR-Tat = HIV-1 TAR-Tat binding disruption | HIV-1 TAR RNA, Tat peptide displacement FRET; active compounds read high | z-score (concentration not given with the values) | 100,000 compounds, 0.6% hits; active = z-score of 3 or more in at least 2 runs
CDC25B-CDK2 inh = human CDC25B-CDK2/CyclinA binding inhibition; P30305+P24941; HTRF CDC25B-CDK2/CyclinA binding, anti-His/anti-Flag; active compounds read high; z-score (no concentration beside the values); 94,000 compounds, 0.72% hits; AID 1259370; in the data active = z-score above about 3.2
Starred values were filed as active, the others as inactive; nt = no result shown; ! = a repeat was not active.

SMILES | HIV TAR-Tat | CDC25B-CDK2 inh
Cc1nc(N2CCC(C(=O)O)CC2)c2c(C)c(C)oc2n1 | 0.92 | -0.4
O=C(Cn1cnc2nc3c(cc2c1=O)CCCC3)Nc1ccc(Cl)cc1 | -0.13 | nt
CC(C)c1ccc2c(ccc[n+]2C)c1 | nt | -0.92
Cc1c(C(=O)O)sc2ncnc(Nc3ccc(F)c(Cl)c3)c12 | 20* | nt
CCN(CC)Cc1ccc(O)c2ncccc12 | 1.3 | 13*
CCN1C(=S)NC2CC1(C)Oc1c(OC)cccc12 (centres undefined) | nt | -0.82
O=C(CN1C(=O)c2cccc3cccc1c23)NCc1ccccn1 | 0.42 | -0.95
O=C(O)c1cc2ccccc2c(=O)[nH]1 | 1.9 | nt
CCOC(=O)N1CCN(c2cc(NCCCC(=O)O)c3c4c(onc24)-c2ccccc2C3=O)CC1 | 0.69 | -0.95
COC(=O)C1=C(C)NC2=C(C(=O)CC(c3ccc(OC)cc3)C2)C1c1cc(Cl)c(O)c(OC)c1 (centres undefined) | 0.56 | -1.4
O=C(c1cnn2cc(Br)cnc12)N1CCCC1c1cccc(F)c1 (centres undefined) | 30* | 0.57
O=C(CCc1nc2sc3c(c2c(=O)[nH]1)CCCCC3)NCCN1CCOCC1 | 5.5* | nt
CC(C)c1nn2c(=O)cc(CSc3nc4ccc(NC(=O)c5ccco5)cc4s3)nc2s1 | 0.54 | nt
Cc1nc2c(c(C)nn2C(C)(C)C)c(C)c1CCC(=O)NCC1CCCO1 (centres undefined) | 1.9 | 1.1
O=C(CN1C(=O)c2cccnc2Oc2ccccc21)NCCc1c[nH]c2ccccc12 | 1 | nt
COc1ccc(-c2nc(CSc3nc4c(c(=O)[nH]3)CCC4)c(C)o2)cc1 | nt | -0.32
O=C(CSc1nc2c(c(=O)[nH]1)CCCC2)Nc1ccccc1Cl | 0.06 | -1.7
Oc1cccc(Nc2nc(-c3cccnc3)cs2)c1 | 2.8 | -1.4
O=C(NC1CCCC1)C1CCCN(c2nnc(-n3cccc3)s2)C1 (centres undefined) | 1.3 | -0.28
CCCCOC(=O)C1=C(C)NC2=C(C(=O)CC(C)(C)C2)C1c1cccc(Br)c1 (centres undefined) | 0.66 | -2.7
C=CCN1/C(=C/c2cc[n+](C)cc2)Sc2ccccc21 | 4.1* | 0.36
CCC1CCCCN1CCCNC(=O)c1oc(=O)c2ccccc2c1-c1ccc(C)cc1 (centres undefined) | nt | 2.1
Cc1oc2c(cc(O)c3ccccc32)c1C(=O)O | -5.5 | 8.6*
Cc1ccc(S(=O)(=O)Nc2cc(Sc3nc(C)cc(C)n3)c(O)c3ccccc23)cc1 | nt | -2.3
COc1cc(C2CC(=O)N3CN(Cc4ccco4)CSC3=C2C#N)ccc1O (centres undefined) | -0.81 | 4.9*
SMILES | HIV TAR-Tat | CDC25B-CDK2 inh
CCCN[C@H]1CCc2nc(N)sc2C1 | 11*! | -0.45
Cc1noc(NS(=O)(=O)c2ccc(NC(=O)c3ccncc3)cc2)c1C | nt | 0.44
CCOC(=O)c1c(C)[nH]c(NC(=O)NC(C)C)c1C | 2.2 | 1.2
N#CC1=C2SCN(c3ccccc3)CN2C(=O)CC1c1ccc(Br)cc1 (centres undefined) | -4.1 | 4*
O=C(CSC1NN=C(CCC(=O)N2CCCC2)C(=O)N1c1ccccc1)Nc1ccccc1F (centres undefined) | 1.3 | -0.61
CCCN=C1NS(=O)(=O)C(c2ccc(C)c(C)c2)=C1C | 0.58 | -1.7
CN(C)CCNc1ncnc2c1c(-c1ccccc1)cn2-c1ccc(Cl)cc1 | -0.63 | -1.8
O=C(Nc1sc2c(c1C(=O)NCc1ccco1)CCCC2)c1csnn1 | 0.46 | 0.49
O=C(NCC1CCCO1)c1nn(-c2ccccc2)nc1CO (centres undefined) | 2.6 | -1.3
O=S(=O)(c1ccc(-c2cnc(C3CCCC3)o2)s1)N1CCc2ccccc2C1 | 1.3 | nt
CCn1nc(C)c(CNC(=O)Nc2cc(C)ccc2C)c1C | 1.4 | nt
CC1CCCCC1NC(=O)Cn1ncn2cccc2c1=O (centres undefined) | -1 | -1.1
O=C(Nc1cccc(C(=O)Nc2ccc(S(=O)(=O)O)c3cc(S(=O)(=O)O)cc(S(=O)(=O)O)c23)c1)Nc1cccc(C(=O)Nc2ccc(S(=O)(=O)O)c3cc(S(=O)(=O)O)cc(S(=O)(=O)O)c23)c1 | nt | 4.6*
CCOC(=O)c1ccc2c(c1)[C@@H]1C=CC[C@@H]1[C@H](c1ccc(C(=O)O)cc1)N2 | 8* | 1.6
C=CCOc1ccc(C2/C(=C(\O)c3ccc(OCC)cc3)C(=O)C(=O)N2c2nnc(C)s2)cc1 (centres undefined) | 1.1 | -2.2
O=C1O[C@@H]2C[C@H]3C[C@@H]2[C@@H]1[C@H]3C(=O)N1CCOCC1 | 2.9 | -1.8
CCSCCOC(=O)C1=C(C)NC2=C(C(=O)CC(c3cccs3)C2)C1c1ccc(O)c(OC)c1 (centres undefined) | 0.86 | -2.6
CC1=NN(c2nc(-c3ccc(Cl)cc3)cs2)C(=O)/C1=C\c1ccc2c(c1)OCO2 | nt | 6.9*
Cc1nn2c3ccccc3n(CC(=O)c3ccccc3)c2nc1=O | -0.19 | 1.6
Cn1c(=O)n(C)c2cc(C(=O)Cc3ccccc3)ccc21 | 0.4 | 0.57
Cn1c2c(c(=O)n(C)c1=O)CN(CCN1CCCCC1)CN2 | 0.26 | -1.9
COc1ccc(NC(=O)NC(C)c2c(-n3cccc3)sc3c2CCCC3)cc1OC (centres undefined) | 0.45 | 11*
CCOC(=O)c1cc(C#N)c(Oc2ccccc2)nc1C(F)(F)F | nt | 22*
C=C1C2CC[C@@]3(C)[C@H](c4ccoc4)OC(=O)C[C@]13O[C@H]1C[C@H](OC(C)=O)C(C)(C)[C@H](CC(=O)OC)[C@@]21C | 17 | nt
COc1nc2ccc(C)cc2cc1-c1noc(-c2ccncc2)n1 | 0.7 | -13
SMILES | HIV TAR-Tat | CDC25B-CDK2 inh
Cc1ccc(-c2cc3c4c(C)n(Cc5ccccc5)c(C)c4c(C)nn3c2)o1 | -0.55 | -1.4
Nc1nc(NS(=O)(=O)c2cc(C(F)(F)F)cc(C(F)(F)F)c2)cc(-c2ccc(F)cc2)n1 | nt | -1.2
N#CC1=C2SCN(Cc3ccco3)CN2C(=O)CC1c1cccc2ccccc12 (centres undefined) | 1.6 | -1.5
C=CC(=C)CC(NC)c1ccccc1 (centres undefined) | 0.37 | 16*
COCCNc1cc(N2CCCCC2)c2noc3c2c1C(=O)c1ccccc1-3 | 8.1* | 1.7
Cc1oc(C)c2c(=O)cc(-c3ccc4c(c3)OCO4)cc(OC(=O)c3ccco3)c12 | -3.6 | -1.9
CCN(CC)CCNc1cc(N2CCCC2)c2noc3c2c1C(=O)c1ccccc1-3 | -1 | -0.38
CC1=NN(c2cccc(C(=O)O)c2)C(=O)C1 | 0.21 | -1.1
CC(=O)Oc1cc2c(C(=O)N3CCCC3)c(C)oc2c2ccccc12 | 0.43 | 3.9
COc1cccc(C(=O)NC(NC(=S)Nc2ccc(Cl)cc2Cl)C(Cl)(Cl)Cl)c1 (centres undefined) | nt | 2
CCCc1cc(=O)n2nc(N3CCC(C(=O)NCCN4CCN(CC)CC4)CC3)sc2n1 | 2.2 | -0.97
O=c1cc(-c2cc(O)c(O)c(O)c2)oc2cc(O)cc(O)c12 | 10* | nt
CN(C)c1cccc2c1c(NC(=O)c1cc(Cl)sc1Cl)nn2C | nt | 13*
Cc1cc(C)n2nc(NC(=O)C3CC3)nc2n1 | 1.2 | -1
Cn1c(=O)c2c(-c3ccc(Br)cc3)n(-c3ccc4c(c3)nc(CO)n4C)cc2n(C)c1=O | 1.7 | 15*
O=C1NC(=S)S/C1=C\c1cccs1 | nt | -0.04
CCOC(=O)C1=C(C(=O)OCC)SC(=C2C(=S)C(C)(C)Nc3ccc(C)cc32)S1 | 1.2 | 19*
Cc1noc(C)c1C(=O)O/N=C1\CCSc2ccc(F)cc21 | nt | 0.22
COc1ccc(C2CC(=O)N3CN(Cc4ccco4)CSC3=C2C#N)cc1OC (centres undefined) | 1.1 | 5.5*
Cn1c(=O)[nH]c2nnc(-c3cccnc3)nc2c1=O | 0.12 | -1.7
CCOC(=O)c1ccc(N2CSC3=C(C#N)C(c4ccc(SC)cc4)CC(=O)N3C2)cc1 (centres undefined) | -2.3 | 5.1*
COc1ccc(-c2noc(CSc3nnc(-c4ccncc4)n3-c3ccccc3)n2)c(OC)c1 | 1.2 | 0.07
Cc1ccc(CSc2nc3c(c(=O)[nH]2)C(c2ccc(O)c(O)c2)CC(=O)N3)cc1 (centres undefined) | 12* | 0.11

Screens (PubChem BioAssay)
